Nrf2 inh = Nrf2 qHTS screen for inhibitors | A549 ARE-Fluc reporter, luciferase luminescence, 18-24 h | Potency, µM (series often up to 46 µM), hits mostly inhibitors | AID 504444, 2011 | 360,000 compounds, 2.1% hits; note: nearly all actives have a fitted effect of over 60% in size
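In this cell-based qHTS, ARE-driven firefly luciferase in A549 cells reports Nrf2 activity; the luminescent signal after BugLite lysis is the measured value, with a prior CellTiter-Fluor read for cell health.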
miR-21 reporter = qHTS Assay for Modulators of miRNAs and/orActivators of miR-21; HeLa miR-21 FLuc reporter, luciferase, 48 h; Potency, µM (highest dose often 38.3 µM), usual class: activators; 340,000 tested, under 10 active; AID 2288, 2010;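 note: miR-21 action dims this reporter so a rising signal means less miR-21 action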
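Using DMEM plus 10% FBS, HeLa miR-21-FLuc cells are incubated with test compounds (final up to about 40uM) for 48 hours; firefly luciferase signal is then imaged following reagent-mediated lysis.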
Nrf2 ARE act = qHTS of Nrf2 Activators; 410,000 compounds, 0.31% hits; AID 624171, 2012; Potency, µM (series often up to 46.1 µM), actives largely listed as activators; AREc32 ARE-luciferase reporter (MCF7-derived line), luminescence, 24 h; note: nearly all actives have a fitted effect of over 65% in size
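Each well held 1000 AREc32 cells, which were incubated with compound for 24 hr at 37 deg C after overnight attachment, and ARE reporter activity was quantified by firefly luciferase luminescence.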
A549 viability = Nrf2 qHTS screen for inhibitors: counterscreen for cytotoxicity; A549 ARE-Fluc cells, CellTiter-Fluor viability, 18-24 h; Potency, µM (series often up to 46 µM), usual class: inhibitors; 390,000 compounds, 0.16% hits; AID 504648, 2011
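A549 ARE_Fluc cells in 5% FBS OPTI-MEM were exposed to compounds in concentration-response for 18-24 h at 37 deg C. Viability was read by CellTiter-Fluor fluorescence (Ex 405/Em 525) after 30 min, before the luciferase read.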
GRP78 ERSR act = qHTS for Inducers of the Endoplasmic Reticulum Stress Response (ERSR) in Human Glioma: qHTS. U87-MG GRP78 promoter luciferase reporter, 16 h. Potency, µM, actives largely listed as activators. 420,000 compounds, 0.02% hits; note: series mostly up to about 76 µM; nearly all actives have a fitted effect of over 35% in size
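ERSR induction read as luciferase luminescence (Bright-Glo, 10 min at room temperature) in stably transfected human U87-MG glioma cells exposed to compounds for 16 h, using GRP78 as sensor.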
PTAP TSG101 blk = qHTS Assay for Iinhibitors of HIV-1 Budding by Blocking the Interaction of PTAP/TSG101. Tumor susceptibility gene 101 protein (Homo sapiens), Q99816. Fluorescence polarization, FITC-PTAP peptide / Tsg101 binding. Potency, µM (doses to about 115 µM), most hits filed as inhibitors. 340,000 tested, under 10 active. AID 493005, 2010; active = well fitted inhibition curve with a large enough effect in the main read-out, with a control signal flat, not every such curve was filed as active; inconclusive = small, poorly fitted or top-dose-only effect, or effect the other way, or a change in a side signal; inactive = no such curve, though single readings can be large or run the other way
Target sequence (Q99816 whole entry, looked up): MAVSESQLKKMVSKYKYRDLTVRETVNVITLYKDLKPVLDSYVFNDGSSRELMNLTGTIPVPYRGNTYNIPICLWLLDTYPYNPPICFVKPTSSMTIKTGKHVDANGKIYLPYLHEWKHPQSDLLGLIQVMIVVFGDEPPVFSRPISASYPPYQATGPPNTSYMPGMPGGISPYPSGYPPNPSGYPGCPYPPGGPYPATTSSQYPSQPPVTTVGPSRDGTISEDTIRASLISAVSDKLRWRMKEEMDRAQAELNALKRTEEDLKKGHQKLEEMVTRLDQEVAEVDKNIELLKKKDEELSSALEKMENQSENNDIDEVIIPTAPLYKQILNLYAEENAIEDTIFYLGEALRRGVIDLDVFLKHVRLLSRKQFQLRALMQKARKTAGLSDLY
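Steps: Tsg101 binding domain dispensed (10 uM final), compounds pinned in DMSO, FITC-labeled PTAP-motif peptide added (50 nM final); after 20 min binding at room temperature, polarization measured.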
A number is an active result; – = inactive; ? = inconclusive; · = not tested or not shown. Sampled rows, rich in hits. Any-hit rate of the full collection: about 2.1%. Unless noted, calls come from the whole dose curve; as a rule, active = well fitted curve in the direction sought with a large enough effect; inconclusive = small, poorly fitted or top-dose-only effect, or another doubt; inactive = no such curve, though single readings can be large; an effect the other way counts as inactive or inconclusive.

SMILES | Nrf2 inh | miR-21 reporter | Nrf2 ARE act | A549 viability | GRP78 ERSR act | PTAP TSG101 blk
O=C1C(=Cc2cccc(Cl)c2)Cc2ccccc21 | · | · | 10µM | · | – | ·
COc1ccc(N2CCN(C(=O)CSc3c4c(nc5ccc(Cl)cc35)CCCC4)CC2)cc1 | ? | – | ? | – | – | ·
CCOc1ccc(S(=O)(=O)Nc2ccc(OC)c(Cl)c2)c2cccnc12 | ? | – | – | – | – | ·
O=C(CSc1nnc2scc(-c3ccccc3)n12)Nc1nsc(-c2ccccc2)n1 | 16.4µM | – | – | – | – | –
COC(=O)c1ccc(Cn2ncc3c4sc(C)cc4n(C)c3c2=O)cc1 | – | · | · | – | · | ·
OC1(c2cccnc2)CCN(Cc2ccc3c(c2)CN(Cc2ccsc2)CCO3)CC1 | · | · | · | · | – | ·
COc1ccc(-n2c(C)cc(C(=O)NC3CCCCC3)c2C)cc1 | ? | – | 17.8µM | – | – | –
COCc1ccc(C(=O)N2CCOc3ccc(CN4CCN(c5ccc(F)cc5)CC4)cc3C2)o1 | · | · | · | · | – | ·
COc1ccc(CN2CCC3(CCC(CNC(=O)c4ccnn4C)O3)CC2)c(C)c1C (stereo not given) | · | · | · | · | – | ·
O=C1/C(=C\c2ccc(Br)o2)Cc2ccccc21 | ? | – | 11µM | – | – | –
Cc1ccc(-c2nc(CS(=O)(=O)CC(=O)N3CCN(C)CC3)c(C)o2)cc1 | – | – | – | – | – | –
COc1ccc(Cc2nc(-c3ccc(-n4cccc4)cc3)no2)cc1OC | 16.4µM | – | – | – | – | –
CN(C(=O)COc1ccccc1C(=O)NCCOc1ccccc1)c1ccccc1 | 14.6µM | ? | – | ? | – | –
COCCN(Cc1cc2cc3c(cc2nc1Cl)OCO3)C(=O)Nc1ccc(F)cc1 | 13µM | – | – | – | – | –
CCc1cccc(C)c1NC(=O)CSc1nnc(-c2cc3cc(Br)ccc3o2)n1CC | 16µM | – | – | ? | – | –
Cc1ccc(-c2nc(CS(=O)(=O)CC(=O)N3CC(C)CC(C)C3)c(C)o2)cc1 (stereo not given) | 21µM | – | – | – | – | –
O=C(Nc1cccc2nsnc12)c1cccs1 | ? | – | 7.9µM | – | ? | –
COc1ccc(C=C2CCc3ccccc3C2=O)cc1 | · | · | – | · | – | ·
CS(=O)(=O)N1CCc2cc(-c3csc(NC(=O)Cc4cccs4)n3)ccc21 | 18.4µM | ? | – | – | – | –
CCC(=O)OC1CCC2C3CCc4cc(O)ccc4C3CCC12C (stereo not given) | · | · | · | · | – | ·
CN(C)c1c(Cl)cc(/C=C/c2ccnc3ccccc23)cc1Br | · | · | · | · | – | ·
CC(=O)c1ccccc1NC(=O)c1ccc(OCc2c(C)noc2C)cc1 | 13µM | · | – | – | – | –
CC(C)(C)n1ncc2c(=O)n(Cc3ccccc3SC(F)(F)F)cnc21 | · | · | · | · | – | ·
CCN(CC)c1ccc2c(-c3ccc(S(=O)(=O)O)cc3S(=O)(=O)[O-])c3ccc(=[N+](CC)CC)cc-3oc2c1 | ? | – | – | 12µM | – | ?
CSc1cccc(Nc2ccc(S(=O)(=O)N3CCOCC3)cc2[N+](=O)[O-])c1 | 18µM | · | – | – | – | –
SMILES | Nrf2 inh | miR-21 reporter | Nrf2 ARE act | A549 viability | GRP78 ERSR act | PTAP TSG101 blk
Cc1cc(C)c(S(=O)(=O)N2CCN(S(=O)(=O)N3CCCCCC3)CC2)c(C)c1 | – | – | – | – | – | –
CCOc1ccc(C(=O)Nc2ccc(NC(=O)c3ccco3)c(Cl)c2)cc1Cl | 21µM | – | – | ? | – | –
CCNc1nc(NCc2ccccc2)nc(SCC(=O)Nc2ccccc2)n1 | 23.1µM | – | – | – | – | –
O=C(Nc1cccc2cccnc12)c1cccs1 | ? | · | · | – | – | ·
CN(C)c1ccc(/C=C/c2ccnc3ccc(N)cc23)cc1 | · | · | · | · | – | ·
Cc1ccccc1-c1nnc(-c2cccs2)o1 | – | – | 11µM | – | – | –
Cc1cccc(-n2c(C)cc(C(=O)NC3CCCCC3)c2C)c1 | – | – | ? | – | – | –
Cc1ccccc1-c1noc(-c2cccs2)n1 | ? | – | ? | – | – | –
CC1CCN(C(=O)c2cc(-c3ccco3)on2)CC1 | ? | – | 14µM | – | – | –
CN1CCC(N(Cc2cccs2)c2ccccc2)CC1 | · | · | · | · | – | ·
Cc1noc(C)c1COc1ccc(C(=O)N2CCN(c3cccc(Cl)c3)CC2)cc1 | 23µM | · | – | – | – | –
C=Cc1cccc(NC(=O)c2ccc(NC(=O)c3ccco3)cc2)c1 | 10µM | – | – | – | – | –
O=C(N/N=C/C(Br)=C/c1ccccc1)c1ccc([N+](=O)[O-])cc1 | – | – | 8.9µM | – | – | –
O=C(Nc1ncnc2sc3c(c12)CCC3)c1ccco1 | – | – | 0.794µM | – | – | –
CCOC(=O)c1cccc(NC(=O)c2ccc(N(C)C)cc2)c1 | 16µM | – | – | – | – | –
O=C(Nc1nc(-c2ccco2)cs1)c1ccccc1 | · | – | ? | – | – | –
CN(C)c1ccc2ccc3cccc4ccc1c2c34 | · | · | · | · | – | ·
Cc1noc(C)c1COc1ccccc1C(=O)N1CCN(c2cccc(Cl)c2)CC1 | – | · | – | – | – | –
COc1ccc(Br)cc1CN(C)C(=O)CNC(=O)c1ccc2ccccc2c1 | 18µM | – | – | ? | – | –
COCCN(C(=O)c1ccco1)c1nc(-c2ccccc2)cs1 | ? | – | 10µM | – | – | –
CCCOC(=O)c1cccc(NC(=O)COc2ccc([N+](=O)[O-])cc2)c1 | ? | – | – | – | – | –
Cn1nnnc1Sc1ncnc2scc(-c3ccc(F)cc3)c12 | 23µM | ? | ? | ? | – | –
COCCN(Cc1cc2cc3c(cc2nc1Cl)OCO3)C(=O)Nc1ccc(OC)cc1 | 7.3µM | – | – | – | – | –
CC(Sc1nc(N)cc(=O)[nH]1)C(=O)Nc1sc2c(c1C#N)CCCC2 (stereo not given) | 13µM | – | – | – | – | –
O=C(CNC(=S)N(Cc1ccccc1)Cc1ccccc1F)NCc1ccccc1 | ? | – | – | – | – | –
COc1cc(OC)c(OC)cc1/C=C1/Cc2ccccc2C1=O | – | – | 5.6µM | – | – | ?
COc1cc(N(C)C)c(OC)cc1/C=C/c1ccnc2ccccc12 | · | · | · | · | – | ·
O=C(NCCc1nnc2n1CCN(Cc1ccc3c(c1)CCO3)CC2)c1ccco1 | · | · | · | · | – | ·
O=C(Nc1ncnc2sc3c(c12)CCCCC3)c1ccccc1 | – | – | – | – | – | –

Assay outcomes from PubChem BioAssay.
